Measurements from PubChem BioAssay.
Values without a mark were called inactive. Where a call stands in place of a potency, no number is given. For some of these results: Potency and affinity values are given separately. Activity calls are given as the source filed them. Unless noted, no rule for the calls is given here.

What was measured:
[1] = antimalarial activity against Dd2 strain (AID 2302;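 active = growth inhibition above 50% at the single 2 µM test dose, taken to imply half-maximal potency below 2 µM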); details: P. falciparum Dd2 in RBCs, LDH growth readout, 72 h; at 2 µM; stronger effect = higher value
[2] = human hepatoma cell viability loss – ATP luminescence, cytotoxicity control for P. falciparum antimalarial project, primary screen (AID 2303;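 active = inhibition above 50%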); details: HepG2 viability, 24-48 h, at 10 µM, stronger effect = higher value
[3] = target: L-lactate dehydrogenase (Plasmodium falciparum (isolate CDC / Honduras)) (UniProt Q27743); test: PfLDH activity inhibition – cell lysate, 3D7 strain, counter-screen for P. falciparum growth inhibition project (AID 2304); details: P. falciparum 3D7 crude extract, LDH APAD/NBT absorbance; at 2 µM; stronger effect = higher value
[4] = inhibition of 3D7 malaria parasite growth – strain 3D7 (AID 2306); details: P. falciparum 3D7 erythrocytic growth, LDH absorbance, 72 h; at 2 µM; stronger effect = higher value
[5] = target: Calcium-dependent protein kinase 1 (Plasmodium falciparum (isolate 3D7)) (UniProt P62344); test: PfCDPK1 kinase inhibitors, biochemical, TCAMS library (AID 1159585; cut-off not given, nearly all actives have IC50 up to about 0.98 µM;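 also: inhibitors leave more ATP so luminescence rises with inhibition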); details: recombinant PfCDPK1, Kinase-Glo ATP depletion luminescence
[6] = target: Plasmodium falciparum protein kinase 6 (PK6, PF3D7_1337100) (UniProt Q8IDW1); test: PfPK6 kinase inhibitors, biochemical, TCAMS library (AID 1159586); details: recombinant PfPK6, Kinase-Glo ATP depletion luminescence
[7] = target: Protein kinase 7 (PK7), Plasmodium falciparum 3D7 (PF3D7_0213400) (UniProt Q7YTF7); test: inhibition of Plasmodium PK7 catalytic activity – biochemical, TCAMS antimalarial set, Kinase-Glo luminescence (AID 1159587); details: recombinant PfPK7, Kinase-Glo ATP depletion luminescence
[8] = target: Calcium-dependent protein kinase 4 (Plasmodium falciparum (isolate 3D7)) (UniProt Q8IBS5); test: PfCDPK4 kinase inhibitors, biochemical, TCAMS library (AID 1159588; cut-off not given, nearly all actives have IC50 up to about 0.91 µM); details: recombinant PfCDPK4, Kinase-Glo ATP depletion luminescence
Sequence of Calcium-dependent protein kinase 4 (Plasmodium falciparum (isolate 3D7)) (Q8IBS5 whole entry, looked up): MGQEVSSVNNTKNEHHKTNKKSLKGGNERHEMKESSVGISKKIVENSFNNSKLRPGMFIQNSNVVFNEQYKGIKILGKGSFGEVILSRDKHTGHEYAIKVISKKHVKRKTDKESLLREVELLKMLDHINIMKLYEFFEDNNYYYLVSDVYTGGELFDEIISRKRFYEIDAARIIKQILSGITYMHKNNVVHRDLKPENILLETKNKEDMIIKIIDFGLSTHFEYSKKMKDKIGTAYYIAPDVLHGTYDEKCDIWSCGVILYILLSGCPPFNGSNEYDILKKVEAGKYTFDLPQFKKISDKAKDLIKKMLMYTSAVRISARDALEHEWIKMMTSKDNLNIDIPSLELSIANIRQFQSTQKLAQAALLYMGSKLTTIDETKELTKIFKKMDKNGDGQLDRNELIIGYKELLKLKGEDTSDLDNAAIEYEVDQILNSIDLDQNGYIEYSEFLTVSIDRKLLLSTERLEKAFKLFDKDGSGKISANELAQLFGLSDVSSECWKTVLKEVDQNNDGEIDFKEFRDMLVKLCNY

Sequence of Protein kinase 7 (PK7), Plasmodium falciparum 3D7 (PF3D7_0213400) (Q7YTF7 1-343): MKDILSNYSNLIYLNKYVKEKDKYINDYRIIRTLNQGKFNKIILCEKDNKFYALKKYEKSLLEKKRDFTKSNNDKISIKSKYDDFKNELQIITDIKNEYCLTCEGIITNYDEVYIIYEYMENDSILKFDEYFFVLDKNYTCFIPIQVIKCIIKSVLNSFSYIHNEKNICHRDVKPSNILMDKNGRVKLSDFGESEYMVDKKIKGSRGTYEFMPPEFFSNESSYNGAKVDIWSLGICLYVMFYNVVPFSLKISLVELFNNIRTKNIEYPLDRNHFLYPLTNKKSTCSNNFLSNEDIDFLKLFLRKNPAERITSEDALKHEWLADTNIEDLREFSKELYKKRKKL
Sequence of L-lactate dehydrogenase (Plasmodium falciparum (isolate CDC / Honduras)) (Q27743 whole entry, looked up): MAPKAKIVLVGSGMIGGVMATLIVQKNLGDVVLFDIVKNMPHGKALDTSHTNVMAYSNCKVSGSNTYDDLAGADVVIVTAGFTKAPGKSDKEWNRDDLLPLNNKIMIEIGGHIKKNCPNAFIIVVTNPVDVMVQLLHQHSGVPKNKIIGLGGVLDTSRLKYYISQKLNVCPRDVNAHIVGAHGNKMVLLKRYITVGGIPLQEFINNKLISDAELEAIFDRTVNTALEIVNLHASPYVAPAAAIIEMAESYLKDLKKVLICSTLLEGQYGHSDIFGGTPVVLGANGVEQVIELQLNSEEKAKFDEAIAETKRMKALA
Sequence of Plasmodium falciparum protein kinase 6 (PK6, PF3D7_1337100) (Q8IDW1 1-305): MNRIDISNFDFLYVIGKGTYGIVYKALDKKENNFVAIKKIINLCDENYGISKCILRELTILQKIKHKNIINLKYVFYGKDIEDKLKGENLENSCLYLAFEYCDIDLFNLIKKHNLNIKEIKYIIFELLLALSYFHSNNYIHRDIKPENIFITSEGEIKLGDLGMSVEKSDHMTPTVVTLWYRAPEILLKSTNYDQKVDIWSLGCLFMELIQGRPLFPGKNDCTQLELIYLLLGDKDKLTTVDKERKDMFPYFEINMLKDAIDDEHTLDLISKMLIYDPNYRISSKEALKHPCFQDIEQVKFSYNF
Sequence of Calcium-dependent protein kinase 1 (Plasmodium falciparum (isolate 3D7)) (P62344 whole entry, looked up): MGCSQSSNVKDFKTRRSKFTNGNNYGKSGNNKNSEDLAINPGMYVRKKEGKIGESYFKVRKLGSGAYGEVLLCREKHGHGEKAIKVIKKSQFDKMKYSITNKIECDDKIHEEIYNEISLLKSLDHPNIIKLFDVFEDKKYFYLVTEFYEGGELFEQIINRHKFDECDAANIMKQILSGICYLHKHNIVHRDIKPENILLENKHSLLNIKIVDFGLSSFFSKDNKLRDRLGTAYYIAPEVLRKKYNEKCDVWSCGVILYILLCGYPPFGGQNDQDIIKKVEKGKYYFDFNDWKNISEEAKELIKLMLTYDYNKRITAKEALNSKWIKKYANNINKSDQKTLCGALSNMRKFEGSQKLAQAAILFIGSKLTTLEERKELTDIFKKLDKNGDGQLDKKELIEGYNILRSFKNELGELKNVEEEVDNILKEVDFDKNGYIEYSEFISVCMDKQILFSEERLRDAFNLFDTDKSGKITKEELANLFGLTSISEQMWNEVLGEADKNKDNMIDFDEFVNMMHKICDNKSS

Row | Structure (SMILES) | growth inhibition [1] | inhibition [2] | inhibition [3] [%] | growth inhibition [4] | outcome [5] | outcome [6] | outcome [7] | outcome [8]
1 | CCCOc1ccc(C(F)(F)F)cc1NC(=O)c1nc2nc(C)cc(C)n2n1 | 88% (active) | 7% | -4 | 90% (active) | inactive | inactive | inactive | inactive
2 | COc1cc(CNC(=S)NN=C(C)c2ccccn2)cc(OC)c1OC | 92% (active) | 45% | -4 | 99% (active) | inactive | inactive | inactive | inactive
3 | CCc1ccc(CN2CCC(CNC(=O)c3cc(-c4cccc(C(F)(F)F)c4)cs3)C2)cc1 (stereo not drawn) | 48% | 45% | 2 | 97% (active) | inactive | inactive | inactive | inactive
4 | CC(=O)c1sc(Cc2nc3ccccc3s2)nc1C | 88% (active) | -13% | 1 | 94% (active) | inactive | inactive | inactive | inactive
5 | O=C(Nc1ccc(Cn2ncc(N3CCCNCC3)c(Cl)c2=O)cc1)Nc1cccc(SC(F)(F)F)c1 | 33% | 12% | 4 | 92% (active) | inactive | inactive | inactive | inactive
6 | COc1cc(NC(=O)N2CCOC(CCN3CCC4(CCc5ccccc54)CC3)(c3ccc(Cl)c(Cl)c3)C2)cc(OC)c1OC (stereo not drawn) | 67% (active) | 17% | -4 | 94% (active) | inactive | inactive | inactive | inactive
7 | O=[N+]([O-])c1cccc(C=NNc2ccnc3ccc(C(F)(F)F)cc23)c1 | 35% | -6% | -2 | 96% (active) | inactive | inactive | inactive | inactive
8 | Cc1cc(NCCCOc2ccc(Cl)cc2)nc(NCc2ccccc2)n1 | 20% | 45% | 0 | 95% (active) | inactive | inactive | inactive | inactive
9 | CC1(C)N=C(N)N=C(N)N1OCc1ccc(-c2ccccc2)cc1 | 97% (active) | 64% (active) | -6 | 95% (active) | inactive | inactive | inactive | inactive
10 | CCC(C)NS(=O)(=O)c1ccc2nc(Nc3ccc(C)c(Cl)c3)n([C@H](C)C(C)(C)C)c2c1 (stereo partly drawn) | 100% (active) | 8% | -5 | 98% (active) | inactive | inactive | inactive | inactive
11 | COc1ccc2c(c1)CC(CNC[C@H](O)c1cccc(Cl)c1)CC2 (stereo partly drawn) | 73% (active) | 1% | 7 | 94% (active) | inactive | inactive | inactive | inactive
12 | Cc1ccc(C(=O)Nc2cccc(CN3CCCN(Cc4ccc(O)cc4)CC3)c2)cc1 | 5% | -4% | -3 | 88% (active) | inactive | inactive | inactive | inactive
13 | Cc1cc(CNC(=O)[C@H](CC2CCCCC2)Nc2ccc(C#N)c3ccccc23)c(C(F)(F)F)o1 | 55% (active) | 13% | 3 | 87% (active) | inactive | inactive | inactive | inactive
14 | O=C(NCC1CCN(Cc2cccc(C(F)(F)F)c2)C1)c1cc(-c2cccc(Cl)c2)cs1 (stereo not drawn) | 14% | 15% | -5 | 93% (active) | inactive | inactive | inactive | inactive
15 | Cc1cc(Nc2ncc3c(n2)N(C2CCC2)CC3)ccc1N1CCN(C)CC1 | 100% (active) | 27% | -2 | 101% (active) | inactive | inactive | inactive | inactive
16 | Cc1cccc2[nH]c(-c3ccc(-c4cccc(NC(=O)CN5CCN(C)CC5)c4)s3)nc12 | 51% (active) | 7% | -3 | 96% (active) | inactive | inactive | inactive | inactive
17 | CC(C)CNCc1ccc(-c2ccccc2CN(C(=O)NCCc2ccccc2)C2CCN(Cc3ccccc3)CC2)cc1 | 94% (active) | 89% (active) | 2 | 98% (active) | inactive | inactive | inactive | inactive
18 | Cc1noc(C)c1-c1ccc2c(Nc3ccc(Cl)cc3)c(C(N)=O)cnc2c1 | 67% (active) | 9% | 7 | 94% (active) | inactive | inactive | inactive | inactive
19 | COc1ccccc1/C=C/C(=O)N(C)C1CCN(CCCCCNC(=O)/C=C/c2ccc(Cl)c(Cl)c2)C1 (stereo not drawn) | 14% | 10% | -14 | 94% (active) | inactive | inactive | inactive | inactive
20 | O=C(Cc1ccc(Cl)cc1)NC1CCN(c2ccnc3cc(Cl)ccc23)C1 (stereo not drawn) | 99% (active) | 13% | -3 | 82% (active) | inactive | inactive | inactive | inactive
21 | O=C(Nc1ccc(Oc2ccccc2)cc1)N[C@H]1CCN(Cc2ccc(OCCCN3CCCCC3)cc2)C1 | 6% | 13% | -6 | 103% (active) | inactive | inactive | inactive | inactive

Row | Structure (SMILES) | growth inhibition [1] | inhibition [2] | inhibition [3] [%] | growth inhibition [4] | outcome [5] | outcome [6] | outcome [7] | outcome [8]
22 | COc1ccc2nccc([C@@H](O)CN3CCC(NC[C@H](Cc4ccccc4)NC(=O)OC(C)(C)C)CC3)c2c1 | 86% (active) | 18% | 6 | 98% (active) | inactive | inactive | inactive | inactive
23 | COc1ccc(C(=O)C2CCN(CCCCNC(=O)c3ccc(NC(=O)c4cc(Cl)cc(Cl)c4)cc3)CC2)cc1 | 84% (active) | 35% | 5 | 100% (active) | inactive | inactive | inactive | inactive
24 | O=C(Nc1ccc(-c2nc3ccccc3[nH]2)cc1)C1CCCN(C2CCC2)C1 (stereo not drawn) | 5% | -1% | 4 | 90% (active) | inactive | inactive | inactive | inactive
25 | CC(C)(C)c1ccc(OCCCON2C(N)=NC(N)=NC2(C)C)cc1 | 76% (active) | 77% (active) | -4 | 93% (active) | inactive | inactive | inactive | inactive
26 | COc1ccc2nc(C)cc(NN=Cc3ccc([N+](=O)[O-])o3)c2c1 | 100% (active) | 18% | -5 | 100% (active) | inactive | inactive | inactive | inactive
27 | COc1ccc(CNC2Cc3ccccc3C2)cc1-c1ccc(S(=O)(=O)NCc2ccccc2)s1 | 25% | 22% | 4 | 97% (active) | inactive | inactive | inactive | inactive
28 | CCCCCC(=O)N1CCOC(CCN2CCC(c3ccccc3)CC2)(c2ccc(Cl)c(Cl)c2)C1 (stereo not drawn) | 51% (active) | 17% | 1 | 89% (active) | inactive | inactive | inactive | inactive
29 | COc1ccc(-c2ccc(CN(C)C3CCC(NC(=O)c4cc5ccccc5[nH]4)CC3)cc2)cn1 (stereo not drawn) | 2% | 31% | -1 | 88% (active) | inactive | inactive | inactive | inactive
30 | Cc1sc(CNCCCNc2cc(=O)c3ccccc3[nH]2)cc1Br | 83% (active) | 12% | -3 | 100% (active) | inactive | inactive | inactive | inactive
31 | CCOC(=O)c1cc2c(CCN3C(=O)c4ccccc4C3=O)cn(C)c2cc1-c1ccncc1 | 90% (active) | 99% (active) | 2 | 101% (active) | inactive | inactive | inactive | inactive
32 | COc1ccc(CNC(=O)NC2CCN(c3ccnc(Nc4ccc(F)cc4)n3)C2)cc1 (stereo not drawn) | 78% (active) | 4% | -2 | 91% (active) | inactive | inactive | inactive | inactive
33 | CCc1ccc(CN2CCC(NC(=O)c3ccc(-c4ccc(N(C)C)cc4)s3)CC2)cc1 | 44% | 52% (active) | -4 | 84% (active) | inactive | inactive | inactive | inactive
34 | S=C(NCCN1CCOCC1)Nc1ccccc1 | 1% | 3% | 1 | 94% (active) | inactive | inactive | inactive | inactive
35 | COc1ccc(-c2ccc3c(-c4ccc(F)cc4)cnc(N)c3c2)cn1 | 86% (active) | 4% | -5 | 99% (active) | inactive | inactive | inactive | inactive
36 | CN1CCC[C@H]1COc1ccc(CN2CC[C@H](NC(=O)c3ccc(Cl)c(Cl)c3)C2)cc1Cl | 44% | 53% (active) | -2 | 97% (active) | inactive | inactive | inactive | inactive
37 | C=CCn1c(Sc2ccc(C#N)c([N+](=O)[O-])c2)nnc1-c1cccc(Cl)c1 | 54% (active) | 41% | -1 | 97% (active) | inactive | inactive | inactive | inactive
38 | CC1(C)N=C(N)N=C(N)N1O | 1% | 7% | -5 | 93% (active) | inactive | inactive | inactive | inactive
39 | CC(C)Cn1c2ccccc2c2nc3nc(N)nc(N)c3nc21 | -1% | 36% | -3 | 93% (active) | inactive | inactive | inactive | inactive
40 | CN1CCC(N(Cc2ccc(-c3ccc(C(F)(F)F)cc3)cc2)C(=O)Cn2cc(Cc3cnn(C)c3)c(=O)nc2SCc2cccc(F)c2F)CC1 | 91% (active) | 68% (active) | 7 | 88% (active) | inactive | inactive | inactive | inactive
41 | COc1ccc(Oc2ccc(-c3c(C)[nH]c(C)c(Cl)c3=O)cc2)cc1 | 97% (active) | -2% | -3 | 97% (active) | inactive | inactive | inactive | inactive
